Source: PubChem BioAssay AID1489 (National Center for Advancing Translational Sciences (NCATS), 2009)
Results filed as inconclusive are left out. Calls of active or inactive are those of the source. Calls follow the shape of the dose curve; as a rule, active = well fitted antagonist curve with a large enough effect in the main read-out, with a control signal flat; inconclusive = small, poorly fitted or top-dose-only effect; inactive = no such curve, though single readings can be large or run the other way.

Target: Neuropeptide S receptor (Homo sapiens) (UniProt Q6W5P4)
Experiment: Confirmation Concentration-Response Assay for Antagonists of the Neuropeptide S Receptor: Calcium Signal Transduction
Settings: CHO-NPSR cells, NPS-induced calcium flux, FDSS; series mostly up to 19.3 µM; activity change, negative = inhibition: at the top concentration
Text: NIH Chemical Genomics Center [NCGC] NIH Molecular Libraries Probe Production centers Network [MLPCN] MLPCN Grant: X01-DA026210-01 Assay Submitter (PI): Heilig, Markus Alexander NCGC Assay Overview: Neuropeptide S receptor (NPSR), previously known as GPR154, is a recently de-orphanized G protein coupled receptor. Its endogenous ligand is the 20 amino acids peptide Neuropeptide S (NPS). […] NPS and its receptor are found in various tissues. Specifically they are highly expressed in brain areas that have been implicated in modulation of arousal, stress and anxiety. Central administration of NPS in mice produces an unusual profile of activity by inducing wakefulness and arousal, while at the same time suppressing anxiety. Therefore, NPSR may represent a novel drug target for the treatment of sleep and anxiety disorders. To identify NPSR antagonists, we developed a cell-based assay with transfected NPS receptor. NPS can stimulate the production of cAMP as well as release intracellular calcium in Chinese hamster ovary cells stably expressing NPS receptor. This change in intracellular calcium can be detected using a calcium indicator dye on a calcium imaging plate reader system (FDSS).
NCGC Assay Protocol Summary: A Chinese hamster ovary (CHO) cell line stably expressing the NPS receptor (CHO-NPSR) was obtained from Dr. Heilig lab at NIAAA and maintained in F-12 Kaighn's media (Invitrogen, Carlsbad, CA, 21127) supplemented with 10 % FBS, 100 units/ml penicillin, 100 ug/ml streptomycin and 250 ug/ml geneticin at 37C, 5% CO2 in a humidified atmosphere. Before the assay, aliquots of cells were frozen and stored at -135C. The assay was performed on a FDSS-7000 kinetic plate reader in 1536-well format. For both agonist (1-220s) and antagonist (221-400s) phases, the maximums of kinetic fluorescence responses were converted separately into text files using the instrument's software data export utility. Data for agonist response were normalized to the controls for basal activity (DMSO only) and 100% activation (NPS). […] AC50 values were determined from concentration-response data modeled with the standard Hill equation. NPS 1536-well FDSS assay protocol: (1) Frozen CHO-NPSR cells were thaw, washed once with fresh media and resuspended in F-12 Kaighn's media supplemented with 10 % FBS, 100 units/ml penicillin and 100 ug/ml streptomycin. Cells were plated at 3 ul/well (1200 cells) to black, clear-bottom, tissue-culture treated 1536-well plates, and then cultured at 37C, 5 % CO2 for 16 to 30 hours. (2) Add 3 ul of calcium dye (from High Performance PBX Calcium Assay Kit, BD Biosciences). The calcium dye was prepared according to the manufactory's instruction. (3) Incubation at 37C, 5 % CO2 for 60 to 120 min. (4) Load plates to FDSS-7000. The following steps were performed on FDSS-7000. (5) Record fluorescent background (Ex 480 nm, Em 520-560 nm) for 10 s. (6) Add 23 nl/well of compound in DMSO solution. The final titration for each compound was between 0.6 nM and 46 uM. Record agonist response for 210 s. (7) Add 2 ul of stimulation reagent (1X HBSS buffer, 0.1% BSA, 60 nM NPS). Record antagonist response for 140 s. Keywords: MLSMR, MLPCN, NIH Roadmap, qHTS, NCGC, NPS, Neuropeptide S Antagonists

Sequence of Neuropeptide S receptor (Homo sapiens) (Q6W5P4 whole entry, looked up): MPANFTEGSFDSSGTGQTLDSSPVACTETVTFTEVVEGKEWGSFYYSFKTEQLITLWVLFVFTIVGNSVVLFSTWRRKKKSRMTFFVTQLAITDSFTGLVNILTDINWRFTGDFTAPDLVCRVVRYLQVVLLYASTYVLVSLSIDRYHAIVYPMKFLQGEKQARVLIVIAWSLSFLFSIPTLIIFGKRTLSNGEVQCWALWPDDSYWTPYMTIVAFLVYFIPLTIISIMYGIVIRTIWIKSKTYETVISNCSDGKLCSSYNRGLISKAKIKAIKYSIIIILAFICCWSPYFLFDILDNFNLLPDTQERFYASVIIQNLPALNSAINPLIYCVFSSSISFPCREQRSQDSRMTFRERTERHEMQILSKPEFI

SMILES	activity change, negative = inhibition	Potency
CN(C)C(=O)Oc1cccc([N+](C)(C)C)c1	20.5% (inactive)	–
O=C(N1CCOCC1)C1(c2ccc(Cl)cc2)CCCC1	17.2% (inactive)	–
CCc1ccc2oc(-c3cc(N)cc(C)c3O)nc2c1	12% (inactive)	–
Cc1ccc(S(=O)(=O)Nc2ccccc2CNc2c(C)n(C)n(-c3ccccc3)c2=O)cc1	-20.6% (inactive)	–
Brc1ccc(CSc2ncn[nH]2)cc1	-6.38% (inactive)	–
CN(C)C(=S)N=Nc1[nH]c2ccccc2c1O	15.4% (inactive)	–
O=C(NCCCN1CCOCC1)c1cc2c(=O)[nH]c3ccccc3c2s1	4.7% (inactive)	–
Cc1cccnc1NC(=O)c1c(O)c2cccc3c2n(c1=O)CCC3	-5.87% (inactive)	–
CCOc1ccc(N2C(=O)CC(NCCc3ccncc3)C2=O)cc1 (stereo not given)	12.8% (inactive)	–
CCSc1nc2c(c(=O)n1Cc1ccccc1)SC(C)C2 (stereo not given)	-2.84% (inactive)	–
CN(Cc1cc(=O)[nH]c2ccccc12)C(=O)c1ccccc1	-1.96% (inactive)	–
O=C(O)CCCCCNc1nc(=S)[nH]c2ccccc12	-0.723% (inactive)	–
Cc1cc2nc3ccc(=[N+](C)C)cc-3sc2cc1N	-7.55% (inactive)	–
CC1(C)O[C@@H]2C[C@H]3[C@@H]4C[C@H](F)C5=CC(=O)CC[C@]5(C)[C@H]4[C@@H](O)C[C@]3(C)[C@]2(C(=O)CO)O1	34.2% (inactive)	–
COc1ccc(C(=O)N(Cc2ccco2)Cc2cccs2)c(O)c1	34.4% (inactive)	–
Cc1ccc(/C=C2\SC(=S)N(CC(=O)Nc3ncc(Cc4ccccc4Cl)s3)C2=O)cc1	-2.64% (inactive)	–
O=C(O)c1cccc(Nc2ncnc3ccccc23)c1	-7.58% (inactive)	–
COc1ccc(C2c3c(ncn(CCN4CCOCC4)c3=N)Oc3ccc4ccccc4c32)cc1OC (stereo not given)	–	1.58 µM (active)
O=C1Nc2ccc(S(=O)(=O)N3CCCC3C(=O)O)c3cccc1c23 (stereo not given)	-13.6% (inactive)	–
CCC(c1nnnn1C1CCCC1)N1CCN(c2ccccc2)CC1 (stereo not given)	-5.45% (inactive)	–

SMILES	activity change, negative = inhibition	Potency
CC(=O)c1sc(N/N=C\c2ccccc2O)nc1C	–	1.12 µM (active)
Cc1cc(OCC(=O)c2ccc(Br)cc2)ccc1N1C(=O)CCC1=O	-13.3% (inactive)	–
C=CCNC(=O)/C(C#N)=C/c1cn(-c2ccccc2)nc1-c1ccc(OC)c([N+](=O)[O-])c1	-2.88% (inactive)	–
Oc1ccc(N=Nc2nccs2)c(O)c1	-0.946% (inactive)	–
CCCCCN1C=CC=C/C1=C\C=C(C#N)C#N	-25.1% (inactive)	–
COc1ccc(N(CC(=O)Nc2cccc(SC)c2)S(C)(=O)=O)cc1Cl	-16.1% (inactive)	–
C(=N\Nc1nc(-c2ccccn2)nc2ccccc12)/c1ccccc1	1.74% (inactive)	–
C=CCn1c(SCCN2C(=O)c3ccccc3C2=O)nc2scc(-c3ccccc3)c2c1=O	-9.23% (inactive)	–
Cn1c(C(=O)NCCN2CCc3ccccc3C2)cc2c(=O)[nH]c3ccccc3c21	3.7% (inactive)	–
O=C(O)C1CCN(c2nc(-c3ccccc3)nc3c2oc2ccccc23)CC1	-15.4% (inactive)	–
Cc1nn(C)cc1/C=N/NC(=S)Nc1ccccc1	3.91% (inactive)	–
Cc1ccc(NC(=S)NNC(C)(C)C)cc1	9.85% (inactive)	–
COc1ccc(OC)c(C2C(C(=O)Nc3nc4ccccc4s3)=C(C)NC3=C2C(=O)CCC3)c1 (stereo not given)	–	2.82 µM (active)
CC1(C)Cc2c(c(N3CCOCC3)nc3sc4c(NCC5CCCO5)nnnc4c23)CS1 (stereo not given)	-40.4% (inactive)	–
COC(=O)c1ccc(C(=O)OC)c(NC(=O)CSc2cccc[n+]2[O-])c1	17.1% (inactive)	–
NC(=S)N/N=C/c1ncc(C(F)(F)F)cc1Cl	-1.3% (inactive)	–
Cc1ccc(S(=O)(=O)Nc2cccc3ncccc23)s1	–	3.16 µM (active)
Cc1nn(C(=O)c2cccs2)c(N)c1-c1ccccc1	0.372% (inactive)	–
O=C(CSC1=NCCS1)Nc1ccnc2ccccc12	-15.5% (inactive)	–
COc1ccc(N=C2S/C(=C\c3ccc(N4CCOCC4)o3)C(=O)N2CCc2c[nH]c3ccccc23)cc1	–	2.24 µM (active)
